Among the test systems are NCI-H23 lung; NCI-H226 lung; NCI-H322M lung; HOP-62 NSCLC; NCI-H460 lung; NCI-H522 lung; A549/ATCC NSCLC; 786-0 renal; COLO 205 colon; DU-145 prostate; K-562 leukemia; MALME-3M melanoma; MDA-MB-231 breast; RXF 393 renal; SF-268 CNS; SF-295 CNS; SF-539 CNS; UACC-257 melanoma; M14 melanoma.
Holding throughout (test): NCI-60 one-dose screen, 48 h (100 = growth as untreated, 0 = no growth, -100 = all killed)
What all share (conditions): 10 µM unless noted

The source of these data is PubChem BioAssay (NCI).

The panel holds about 83,000 compounds, 20% with a hit somewhere; the sample as a whole holds those more often.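 For each line, cells grew in 96-well plates with the test compound present at a single concentration for 48 hours.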 Unmarked numbers belong to inactive results. Calls of active or inactive are those of the source. Rule for the calls: active = growth percent below 10; inactive = the rest.

Consider `c1ccc(-c2nnn(-c3ccccc3)n2)cc1`, for which the growth was 105% in the assay on NCI-H23 lung; 91.4% with NCI-H226 lung; 100% in the assay with NCI-H322M lung; 95.8% with HOP-62 NSCLC; 114% in the assay with NCI-H460 lung; 89.7% with NCI-H522 lung. In addition, the growth in the assay on A549/ATCC NSCLC is 99.7%; in the assay on 786-0 renal, 104%; in the assay on COLO 205 colon, 117%; with DU-145 prostate, 127%; in the assay with K-562 leukemia, 89.1%; in the assay on MALME-3M melanoma, 115%. For the same compound, the growth was 84.6% with MDA-MB-231 breast; 102% with RXF 393 renal; 109% with SF-268 CNS; 106% with SF-295 CNS; 105% in the assay on SF-539 CNS; 103% in the assay with UACC-257 melanoma. In addition, the growth with M14 melanoma was 109%.
With `CCCCCCCCN(CCCCCCCC)C(=O)CCl`, the growth is 70.6% in the assay with NCI-H23 lung; 96.8% in the assay on NCI-H226 lung; 108% with NCI-H322M lung; 113% with HOP-62 NSCLC; 102% in the assay on NCI-H460 lung; -50.5% (active) in the assay on NCI-H522 lung. For the same compound, the growth in the assay on A549/ATCC NSCLC is 114%; in the assay with 786-0 renal, 80.6%; in the assay with COLO 205 colon it was 108%; in the assay on DU-145 prostate, 110%; in the assay with K-562 leukemia, 105%; with MALME-3M melanoma, 84.8%. The growth in the assay with MDA-MB-231 breast is 104%; in the assay on RXF 393 renal, 103%; in the assay with SF-268 CNS, 99%; in the assay on SF-295 CNS, 106%; in the assay on SF-539 CNS it was 106%; with UACC-257 melanoma, 112%. The growth in the assay with M14 melanoma is 104%.
`CS(=O)(=O)c1ccc(C(=O)N/N=C/c2ccc3c(c2)OCO3)cc1`: the growth is 96.9% with NCI-H23 lung; 91.1% with NCI-H226 lung; 96.2% with NCI-H322M lung; 96.8% in the assay on HOP-62 NSCLC; 107% in the assay on NCI-H460 lung; 86% in the assay with NCI-H522 lung. The growth with A549/ATCC NSCLC was 67.7%; with 786-0 renal, 102%; in the assay on COLO 205 colon it was 110%; with DU-145 prostate it was 108%; in the assay on K-562 leukemia it was 85.5%; with MALME-3M melanoma, 105%. The growth with MDA-MB-231 breast was 107%; in the assay on RXF 393 renal, 120%; in the assay with SF-268 CNS, 104%; in the assay on SF-295 CNS, 101%; in the assay on SF-539 CNS it was 105%; in the assay on UACC-257 melanoma, 59.1%. Also, in the assay with M14 melanoma, the growth is 106%.
In the case of `O=C(/C=C/c1ccc(F)cc1)N1CCN(C(=O)/C=C/c2ccc(C(F)(F)F)cc2)CC1`, the growth is 106% in the assay with NCI-H23 lung; 108% in the assay on NCI-H226 lung; 106% with NCI-H322M lung; 109% in the assay with HOP-62 NSCLC; 116% in the assay on NCI-H460 lung; 92% in the assay on NCI-H522 lung. Further, the growth is 96.9% in the assay on A549/ATCC NSCLC; 107% in the assay on 786-0 renal; 126% in the assay with COLO 205 colon; 109% with DU-145 prostate; 104% in the assay with K-562 leukemia; 98.6% in the assay with MALME-3M melanoma. Moreover, the growth in the assay on MDA-MB-231 breast is 96.8%; in the assay on RXF 393 renal, 120%; in the assay with SF-268 CNS, 114%; in the assay on SF-295 CNS it was 119%; with SF-539 CNS, 123%; in the assay with UACC-257 melanoma it was 97.3%. Also, the growth in the assay with M14 melanoma is 97.4%.
For `O=C(c1ccccc1)C(CCc1ccccn1)CCc1ccccn1`, the growth is 106% in the assay on NCI-H23 lung; 104% with NCI-H226 lung; 117% in the assay on NCI-H322M lung; 93.1% in the assay with HOP-62 NSCLC; 110% with NCI-H460 lung; 89.5% in the assay with NCI-H522 lung. In addition, the growth with A549/ATCC NSCLC was 98.3%; in the assay on 786-0 renal, 98.4%; with COLO 205 colon, 105%; in the assay with DU-145 prostate it was 101%; in the assay with K-562 leukemia, 96.2%; in the assay on MALME-3M melanoma, 82.4%. Further, the growth in the assay with MDA-MB-231 breast is 99.5%; in the assay with RXF 393 renal, 120%; in the assay on SF-268 CNS it was 101%; in the assay with SF-295 CNS, 110%; with SF-539 CNS, 103%; with UACC-257 melanoma, 109%. The growth in the assay with M14 melanoma was 93.7%.
Turning to `CC(C)[C@@H]1C=C2CC[C@H]3[C@](C)(CN)CCC[C@]3(C)[C@H]2CC1`, the growth was 95.4% with NCI-H23 lung; 98.7% with NCI-H226 lung; -6.11% (active) with NCI-H322M lung; 59.8% in the assay with HOP-62 NSCLC; -69.7% (active) with NCI-H460 lung; 86.7% with NCI-H522 lung. Besides, the growth in the assay on A549/ATCC NSCLC is 95.5%; in the assay on 786-0 renal it was 78%; in the assay on COLO 205 colon, -89.7% (active); in the assay on DU-145 prostate, 44.1%; in the assay with K-562 leukemia, 17.5%; in the assay with MALME-3M melanoma, 60.2%. The growth was 61.3% in the assay on MDA-MB-231 breast; 87.9% in the assay on RXF 393 renal; 43.4% with SF-268 CNS; 54.8% with SF-295 CNS; 102% with SF-539 CNS; 104% in the assay on UACC-257 melanoma. Also, the growth in the assay on M14 melanoma was 89.3%.
Turning to `O=C(CCl)Nc1ccc2c(c1)C(=O)c1ccccc1C2=O`, the growth with NCI-H23 lung is -21.2% (active); in the assay on NCI-H226 lung it was -22.6% (active); with NCI-H322M lung, 83.5%; in the assay with HOP-62 NSCLC it was 19.9%; in the assay on NCI-H460 lung, 3.8% (active); in the assay on NCI-H522 lung, -68.2% (active). Also, the growth in the assay with A549/ATCC NSCLC was 75.7%; with 786-0 renal, -72.3% (active); with COLO 205 colon, -50.7% (active); in the assay on DU-145 prostate, 3.17% (active); with K-562 leukemia, -8.49% (active); in the assay on MALME-3M melanoma, -62.5% (active). Besides, the growth was -5.91% (active) in the assay on MDA-MB-231 breast; 39.8% with RXF 393 renal; -20.3% (active) in the assay with SF-268 CNS; 69.9% in the assay with SF-295 CNS; -10.5% (active) with SF-539 CNS; 36.2% with UACC-257 melanoma. Besides, the growth in the assay on M14 melanoma was -31.6% (active).
Consider `CC(C)CCSc1nc(-c2ccc(F)cc2)c(C#N)c(N2CCCCC2)n1`, for which the growth in the assay on NCI-H23 lung is 90.6%; with NCI-H226 lung, 88.8%; with NCI-H322M lung, 94.5%; with HOP-62 NSCLC, 102%; with NCI-H460 lung, 93.1%; in the assay on NCI-H522 lung it was 78.8%. For the same compound, the growth in the assay on A549/ATCC NSCLC was 83.3%; in the assay with 786-0 renal it was 98.5%; in the assay on COLO 205 colon, 103%; with DU-145 prostate it was 97%; in the assay on K-562 leukemia, 78.8%; in the assay with MALME-3M melanoma, 93.9%. In addition, the growth in the assay with MDA-MB-231 breast is 88%; in the assay on RXF 393 renal, 94.3%; in the assay on SF-268 CNS, 97.3%; in the assay on SF-295 CNS, 103%; with SF-539 CNS it was 107%; in the assay on UACC-257 melanoma, 84.7%. Moreover, the growth in the assay on M14 melanoma is 99.2%.
